Among the data in PubChem BioAssay (NCI) are growth inhibition values, retold here.

The structures appear in SMILES notation. Compounds without any hit were thinned out: in the full panel of roughly 79,000, 15% have a hit. The source made the active and inactive calls. Rule as the data show it: active = growth inhibition above about 70%; inactive = the rest.

The first experiment can be described thus: NCI Yeast Anticancer Drug Screen. Data for the cln2 rad14 strain (AID 165).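 Also: 0% = growth equal to vehicle treated cultures.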 The following applies: S. cerevisiae cln2 rad14 strain, at 50.0 µM, active compounds read high. In short, it runs like this:
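Each compound was tested on cln2 rad14 yeast. Inhibition of growth was calculated against vehicle-exposed controls.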
For `C=C1C(=O)C23C(O)CC4C5(C)CCCC4(C(O)OC5)C2C(OC(C)=O)CC1C3O` (centres undefined), the growth inhibition is 10.1% (inactive).
For `O=C(O)CCCCC(=O)c1cc(O)ccc1O`, the growth inhibition is -53.3% (inactive).
Consider `COc1nc(NC2OC(COC(C)=O)C(OC(C)=O)C(OC(C)=O)C2OC(C)=O)c(-c2csc(N)n2)c(=O)n1C` (centres undefined), for which the growth inhibition was 4.35% (inactive).
With `CSc1ccc(/C=C/c2ccnc3ccccc23)cc1`, the growth inhibition is -12.3% (inactive).
Still for that read-out and setting: with `Clc1cnnc(Cl)c1N/N=C/c1ccco1` the figure was -43.2% (inactive); with `C/C(=C(/O)c1ccc(Cl)cc1)c1nc2cc(Cl)cc([N+](=O)[O-])c2[nH]c1=O`, -4.55% (inactive).
In the case of `CC(=O)Nc1ccc2c(c1)N(O)C(=O)C2(C)C`, the growth inhibition was -36.1% (inactive).
On the same count and under the same terms, with `CCN(C(=O)CCl)c1ccccc1` the figure was -12.6% (inactive); with `C[C@H](CCc1nc(C#N)c(N)o1)[C@H]1CC[C@H]2[C@@H]3CCC4C[C@@H](O)CC[C@]4(C)[C@H]3C[C@@H](O)[C@]12C` (some centres undefined), 87.7% (active).
The same measure, in the same setting: with `COc1cccc(NC(=O)CC(=O)NN2C(=O)/C(=C/c3ccc(N(CCC#N)CCC#N)cc3)N=C2c2cc([N+](=O)[O-])ccc2Cl)c1` the figure was -6.7% (inactive).
On the same count and under the same terms, then `Cc1cc(C)c(COCc2c(C)cc(C)cc2C)c(C)c1`, with -34.1% (inactive).
Consider `Cc1nc2c(Cl)cc(Cl)cc2c(Cl)c1CCCl`, for which the growth inhibition is 18.9% (inactive).
The same measure, in the same setting: then `COc1ccc(OC)c(NC(=O)Nc2nccs2)c1`, with -5.25% (inactive); and `Cc1ccc2ccccc2c1CC(=O)NN`, with -25.2% (inactive); and `CCC12C[N+]3([O-])CCc4c([nH]c5ccccc45)C(C(=O)OC)(c4cc5c(cc4OC)N(C)C4C(O)(C(=O)OC)C(OC(C)=O)C6(CC)C=CCN7CCC54C76)CC(C3)C1O2` (centres undefined), with -9.8% (inactive).
Same read-out and setting: then `Nc1nnc2cc(Br)ccc2n1`, with 14.2% (inactive); and `NNC(=O)C1CC1`, with 2.8% (inactive).
The same measure, in the same setting: then `Cc1cccc(C)c1NC(=O)Nc1cccc(C(F)(F)F)c1`, with -22.4% (inactive); and `CC1=CC(C)(C)NC(=S)N1c1cccc2c(S(=O)(=O)O)cccc12`, with -32.3% (inactive); and `CNC(=O)N(C)C(=O)c1ccncc1C(=O)N(C(=O)NC1CCCCC1)C1CCCCC1`, with 20.8% (inactive).
With `C[N+](C)(C)/N=C1\CC2CCC1C2` (centres undefined), the growth inhibition is 4.75% (inactive).
In the case of `O=C(O)CCC(=O)Nc1cc(C(F)(F)F)ccc1Cl`, the growth inhibition is 25.1% (inactive).
Take `COc1cc(/C=C(\OC(C)=O)c2ccc3c(c2)OCO3)cc(OC)c1OC`: the growth inhibition is 13.6% (inactive).
The same measure, in the same setting: then `Cc1ccnc2ccccc12`, with -3.2% (inactive); and `CCOc1ccc2nc(NC(=O)C(=O)C(C#N)CC(C)(C)C=O)sc2c1` (centres undefined), with 7.7% (inactive); and `COc1ccc(OC)c2cc3c(cc12)C(=O)C(C)=C(C)C3=O`, with -30% (inactive).
In the case of `CCCCCCCCCCCCCCCC(=O)OCC1OC(n2ccc(N)nc2=O)C(O)C1O` (centres undefined), the growth inhibition is 8.2% (inactive).
Same read-out and setting: with `CC(=O)OC1CCC2(C)C3=CCC4(C)C(C(C)=O)=CCC4C3CCC2C1` (centres undefined) the figure was 12.6% (inactive); with `CCCCC[N+](CCCCC)(CCCCC)CCCCC`, 8.4% (inactive).
For `COC(=O)c1nc(=S)[nH]c(C(=O)OC)c1C(=O)c1ccccc1O`, the growth inhibition was 3.4% (inactive).
Same read-out and setting: with `COC(=O)[C@@H]1CON(Cc2ccccc2)C1CC1(C)OCCO1` (some centres undefined) the figure was 0.6% (inactive).
On the same count and under the same terms, then `COc1ccc(C2=C(C#N)C(=C(C#N)C#N)NC(N)=C2C#N)cc1`, with -4.75% (inactive); and `O=[N+]([O-])C(Cl)C(Cl)C(Cl)=C(Cl)Cl` (centres undefined), with 35.8% (inactive).
As to `CCOC(=O)C(C#N)(Cc1c(-c2ccccc2)[nH]c2ccccc12)NC(C)=O` (centres undefined), the growth inhibition is -14.6% (inactive).
On to `Cc1cc2c(C(C)C)c(O)c(O)c(C=Nc3cccc(O)c3)c2c(O)c1-c1c(C)cc2c(C(C)C)c(O)c(O)c(C=Nc3cccc(O)c3)c2c1O`, for which the growth inhibition is 46.1% (inactive).
On the same count and under the same terms, then `c1ccc2sc(-c3nc4ccccc4s3)nc2c1`, with -21.7% (inactive); and `Clc1ccc(-c2nnc(-c3ccccc3)o2)cc1Cl`, with 16% (inactive).
Turning to `COc1cccc(NC(=O)CC(=O)Nc2cccc(OC)c2)c1`, the growth inhibition was -32.1% (inactive).
Consider `Cc1ccccc1C(=O)c1ccc2ccccc2c1`, for which the growth inhibition is 9.35% (inactive).
Take `Cc1ccc2ccccc2[n+]1CC(=O)c1ccc2c(c1)OCO2`: the growth inhibition was 3.85% (inactive).

A short description of the next experiment: NCI Yeast Anticancer Drug Screen. Data for the bub3 strain (AID 167). The following applies: S. cerevisiae bub3 mutant strain, at 50.0 µM, active compounds read high. In short, it runs like this: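 Growth of a checkpoint-deficient yeast mutant is measured after compound exposure. Values represent inhibition relative to vehicle.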
For the compound `C=C1C(=O)C23C(O)CC4C5(C)CCCC4(C(O)OC5)C2C(OC(C)=O)CC1C3O` (centres undefined), the growth inhibition is -7.3% (inactive).
On to `O=C(O)CCCCC(=O)c1cc(O)ccc1O`, for which the growth inhibition was -15.3% (inactive).
Same read-out and setting: then `COc1nc(NC2OC(COC(C)=O)C(OC(C)=O)C(OC(C)=O)C2OC(C)=O)c(-c2csc(N)n2)c(=O)n1C` (centres undefined), with -11.3% (inactive).
Still for that read-out and setting: then `CSc1ccc(/C=C/c2ccnc3ccccc23)cc1`, with 4.7% (inactive); and `Clc1cnnc(Cl)c1N/N=C/c1ccco1`, with -6.7% (inactive).
Same read-out and setting: then `C/C(=C(/O)c1ccc(Cl)cc1)c1nc2cc(Cl)cc([N+](=O)[O-])c2[nH]c1=O`, with 18.9% (inactive); and `CC(=O)Nc1ccc2c(c1)N(O)C(=O)C2(C)C`, with 5.5% (inactive); and `CCN(C(=O)CCl)c1ccccc1`, with -7.25% (inactive).
Take `C[C@H](CCc1nc(C#N)c(N)o1)[C@H]1CC[C@H]2[C@@H]3CCC4C[C@@H](O)CC[C@]4(C)[C@H]3C[C@@H](O)[C@]12C` (some centres undefined): the growth inhibition is 84% (active).
Consider `COc1cccc(NC(=O)CC(=O)NN2C(=O)/C(=C/c3ccc(N(CCC#N)CCC#N)cc3)N=C2c2cc([N+](=O)[O-])ccc2Cl)c1`, for which the growth inhibition is 0.3% (inactive).
With `Cc1cc(C)c(COCc2c(C)cc(C)cc2C)c(C)c1`, the growth inhibition is -2% (inactive).
Regarding `Cc1nc2c(Cl)cc(Cl)cc2c(Cl)c1CCCl`, the growth inhibition was 39.6% (inactive).
As to `COc1ccc(OC)c(NC(=O)Nc2nccs2)c1`, the growth inhibition is 36.6% (inactive).
Still for that read-out and setting: then `Cc1ccc2ccccc2c1CC(=O)NN`, with 6.9% (inactive); and `CCC12C[N+]3([O-])CCc4c([nH]c5ccccc45)C(C(=O)OC)(c4cc5c(cc4OC)N(C)C4C(O)(C(=O)OC)C(OC(C)=O)C6(CC)C=CCN7CCC54C76)CC(C3)C1O2` (centres undefined), with -2.2% (inactive); and `Nc1nnc2cc(Br)ccc2n1`, with 19.5% (inactive).
Turning to `NNC(=O)C1CC1`, the growth inhibition is -14.1% (inactive).
As to `Cc1cccc(C)c1NC(=O)Nc1cccc(C(F)(F)F)c1`, the growth inhibition is -8.25% (inactive).
Same read-out and setting: with `CC1=CC(C)(C)NC(=S)N1c1cccc2c(S(=O)(=O)O)cccc12` the figure was 4.55% (inactive); with `CNC(=O)N(C)C(=O)c1ccncc1C(=O)N(C(=O)NC1CCCCC1)C1CCCCC1`, -3.95% (inactive).
The same measure, in the same setting: then `C[N+](C)(C)/N=C1\CC2CCC1C2` (centres undefined), with 1.9% (inactive).
For `O=C(O)CCC(=O)Nc1cc(C(F)(F)F)ccc1Cl`, the growth inhibition was 14.8% (inactive).
As for `COc1cc(/C=C(\OC(C)=O)c2ccc3c(c2)OCO3)cc(OC)c1OC`, the growth inhibition was 44% (inactive).
Turning to `Cc1ccnc2ccccc12`, the growth inhibition is -2.15% (inactive).
Consider `CCOc1ccc2nc(NC(=O)C(=O)C(C#N)CC(C)(C)C=O)sc2c1` (centres undefined), for which the growth inhibition is -12.6% (inactive).
Regarding `COc1ccc(OC)c2cc3c(cc12)C(=O)C(C)=C(C)C3=O`, the growth inhibition was -1.3% (inactive).
Still for that read-out and setting: then `CCCCCCCCCCCCCCCC(=O)OCC1OC(n2ccc(N)nc2=O)C(O)C1O` (centres undefined), with 4.1% (inactive); and `CC(=O)OC1CCC2(C)C3=CCC4(C)C(C(C)=O)=CCC4C3CCC2C1` (centres undefined), with -22.9% (inactive); and `CCCCC[N+](CCCCC)(CCCCC)CCCCC`, with 14% (inactive).
Still for that read-out and setting: with `COC(=O)c1nc(=S)[nH]c(C(=O)OC)c1C(=O)c1ccccc1O` the figure was 29.1% (inactive).
On to `COC(=O)[C@@H]1CON(Cc2ccccc2)C1CC1(C)OCCO1` (some centres undefined), for which the growth inhibition was 7.35% (inactive).
For `COc1ccc(C2=C(C#N)C(=C(C#N)C#N)NC(N)=C2C#N)cc1`, the growth inhibition was -19.4% (inactive).
In the case of `O=[N+]([O-])C(Cl)C(Cl)C(Cl)=C(Cl)Cl` (centres undefined), the growth inhibition is 60.8% (inactive).
On to `CCOC(=O)C(C#N)(Cc1c(-c2ccccc2)[nH]c2ccccc12)NC(C)=O` (centres undefined), for which the growth inhibition is 7.9% (inactive).
The same measure, in the same setting: with `c1ccc2sc(-c3nc4ccccc4s3)nc2c1` the figure was 8.3% (inactive); with `Clc1ccc(-c2nnc(-c3ccccc3)o2)cc1Cl`, -18.9% (inactive); with `COc1cccc(NC(=O)CC(=O)Nc2cccc(OC)c2)c1`, 10.1% (inactive).
For `Cc1ccccc1C(=O)c1ccc2ccccc2c1`, the growth inhibition was 9.3% (inactive).
With `Cc1ccc2ccccc2[n+]1CC(=O)c1ccc2c(c1)OCO2`, the growth inhibition was -10.7% (inactive).
